About 2,000 (36%) of roughly 5,500 compounds were called active. Inconclusive results (about 18%) are left out. No stated cut-off is given here; in the data, active means normalized growth mostly below about 0.91 (no sharp cut-off); inconclusive means no clear call, values can overlap the other calls; inactive means mostly above about 0.92. Some of the results follow.
Experiment: chemical genetic growth profiling, strain panel (AID 1159580);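 further: tested at 20 µM; growth read once vehicle control cultures reached saturation at 30 °C; 1 = growth at the plate median or of vehicle wells; lower values mean less growth of the strain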
Details: growth OD

Measured: normalized growth

COc1c(C)c2c(c(O)c1C/C=C(\C)CCC(=O)O)C(=O)OC2
inactive: S. cerevisiae deletion strains, locus YKL190W, strain CNB1, active compounds read low 0.921 | S. cerevisiae deletion strains, locus YLR371W, strain rom2, active compounds read low 0.955 | S. cerevisiae deletion strains, locus YLR384C, strain iki3, active compounds read low 0.983 | S. cerevisiae deletion strains, locus YML016C, strain PPZ1, active compounds read low 0.992 | S. cerevisiae deletion strains, locus YMR307W, strain GAS1, active compounds read low 0.8 | S. cerevisiae deletion strains, locus YNL128W, strain TEP1, active compounds read low 0.868 | S. cerevisiae deletion strains, locus YOL006C, strain TOP1, active compounds read low 0.934 | S. cerevisiae deletion strains, locus YOL012C, strain htz1 0.529 | S. cerevisiae deletion strains, locus YOR061W, strain CKA2, active compounds read low 0.945 | S. cerevisiae deletion strains, locus YOR136W, strain idh2, active compounds read low 0.922 | S. cerevisiae deletion strains, locus YPL241C, strain CIN2, active compounds read low 0.967
active: S. cerevisiae deletion strains, locus YKL009W, strain mrt4, active compounds read low 0.561 | S. cerevisiae deletion strains, locus YKL068W, active compounds read low 0.72 | S. cerevisiae deletion strains, locus YKL085W, strain MDH1 (second series), active compounds read low 0.279 | S. cerevisiae deletion strains, locus YKL085W, strain MDH1, active compounds read low 0.279 | S. cerevisiae deletion strains, locus YKL160W, strain elf1, active compounds read low 0.596 | S. cerevisiae deletion strains, locus YKR001C, strain vps1, active compounds read low 0.493 | S. cerevisiae deletion strains, locus YKR026C, strain gcn3, active compounds read low 0.648 | S. cerevisiae deletion strains, locus YKR091W, strain srl3, active compounds read low 0.763 | S. cerevisiae deletion strains, locus YLL001W, strain dnm1, active compounds read low 0.398 | S. cerevisiae deletion strains, locus YLL026W, active compounds read low 0.533 | S. cerevisiae deletion strains, locus YLL041C, strain sdh2, active compounds read low 0.822 | S. cerevisiae deletion strains, locus YLR027C, strain aat2, active compounds read low 0.514 | S. cerevisiae deletion strains, locus YLR039C, strain RIC1, active compounds read low 0.504 | S. cerevisiae deletion strains, locus YLR058C, strain SHM2, active compounds read low 0.844 | S. cerevisiae deletion strains, locus YLR102C, strain apc9, active compounds read low 0.813 | S. cerevisiae deletion strains, locus YLR113W, strain HOG1, active compounds read low 0.189 | S. cerevisiae deletion strains, locus YLR221C, strain rsa3, active compounds read low 0.376 | S. cerevisiae deletion strains, locus YLR258W, strain gsy2, active compounds read low 0.532 | S. cerevisiae deletion strains, locus YLR262C, strain YPT6 (second series), active compounds read low 0.415 | S. cerevisiae deletion strains, locus YLR262C, strain YPT6, active compounds read low 0.467 | S. cerevisiae deletion strains, locus YLR268W, strain sec22, active compounds read low 0.612 | S. cerevisiae deletion strains, locus YLR320W, strain mms22, active compounds read low 0.443 | S. cerevisiae deletion strains, locus YLR330W, strain CHS5, active compounds read low 0.878 | S. cerevisiae deletion strains, locus YLR342W, strain FKS1 (second series), active compounds read low 0.669 | S. cerevisiae deletion strains, locus YLR342W, strain FKS1, active compounds read low 0.442 | S. cerevisiae deletion strains, locus YLR357W, strain rsc2, active compounds read low 0.779 | S. cerevisiae deletion strains, locus YLR370C, strain arc18, active compounds read low 0.435 | S. cerevisiae deletion strains, locus YLR418C, strain cdc73, active compounds read low 0.816 | S. cerevisiae deletion strains, locus YML032C, strain rad52, active compounds read low 0.626 | S. cerevisiae deletion strains, locus YML120C, strain ndi1, active compounds read low 0.406 | S. cerevisiae deletion strains, locus YML124C, strain tub3, active compounds read low 0.737 | S. cerevisiae deletion strains, locus YMR058W, strain fet3, active compounds read low 0.587 | S. cerevisiae deletion strains, locus YMR078C, strain ctf18, active compounds read low 0.843 | S. cerevisiae deletion strains, locus YMR125W, strain sto1, active compounds read low 0.635 | S. cerevisiae deletion strains, locus YMR129W, active compounds read low 0.571 | S. cerevisiae deletion strains, locus YMR205C, strain PFK2, active compounds read low 0.497 | S. cerevisiae deletion strains, locus YMR223W, strain ubp8, active compounds read low 0.732 | S. cerevisiae deletion strains, locus YMR231W, strain pep5, active compounds read low 0.358 | S. cerevisiae deletion strains, locus YMR263W, strain SAP30, active compounds read low 0.765 | S. cerevisiae deletion strains, locus YNL067W, strain RPL9B, active compounds read low 0.782 | S. cerevisiae deletion strains, locus YNL071W, strain lat1, active compounds read low 0.531 | S. cerevisiae deletion strains, locus YNL153C, strain GIM3, active compounds read low 0.811 | S. cerevisiae deletion strains, locus YNL183C, strain NPR1, active compounds read low 0.0633 | S. cerevisiae deletion strains, locus YNL209W, strain ssb2, active compounds read low 0.653 | S. cerevisiae deletion strains, locus YNL233W, strain BNI4, active compounds read low 0.777 | S. cerevisiae deletion strains, locus YNL248C, strain rpa49, active compounds read low 0.417 | S. cerevisiae deletion strains, locus YNL250W, strain rad50, active compounds read low 0.39 | S. cerevisiae deletion strains, locus YNL271C, strain bni1, active compounds read low 0.335 | S. cerevisiae deletion strains, locus YNL298W, strain CLA4, active compounds read low 0.328 | S. cerevisiae deletion strains, locus YNL307C, strain MCK1, active compounds read low 0.295 | S. cerevisiae deletion strains, locus YNL322C, strain KRE1 (second series), active compounds read low 0.507 | S. cerevisiae deletion strains, locus YNL322C, strain KRE1, active compounds read low 0.877 | S. cerevisiae deletion strains, locus YNR049C, strain mso1, active compounds read low 0.607 | S. cerevisiae deletion strains, locus YNR052C, strain pop2, active compounds read low 0.75 | S. cerevisiae deletion strains, locus YOL147C, strain pex11, active compounds read low 0.675 | S. cerevisiae deletion strains, locus YOR001W, strain rrp6, active compounds read low 0.582 | S. cerevisiae deletion strains, locus YOR069W, strain VPS5, active compounds read low 0.911 | S. cerevisiae deletion strains, locus YOR070C, strain gyp1, active compounds read low 0.583 | S. cerevisiae deletion strains, locus YOR080W, strain dia2, active compounds read low 0.841 | S. cerevisiae deletion strains, locus YOR083W, strain WHI5, active compounds read low 0.581 | S. cerevisiae deletion strains, locus YOR106W, strain vam3, active compounds read low 0.442 | S. cerevisiae deletion strains, locus YOR144C, strain elg1, active compounds read low 0.681 | S. cerevisiae deletion strains, locus YOR184W, strain ser1, active compounds read low 0.345 | S. cerevisiae deletion strains, locus YOR231W, strain MKK1, active compounds read low 0.171 | S. cerevisiae deletion strains, locus YOR265W, strain rbl2, active compounds read low 0.691 | S. cerevisiae deletion strains, locus YOR270C, strain vph1, active compounds read low 0.298 | S. cerevisiae deletion strains, locus YOR290C, strain snf2, active compounds read low 0.359 | S. cerevisiae deletion strains, locus YOR316C, strain cot1, active compounds read low 0.82 | S. cerevisiae deletion strains, locus YPL051W, strain arl3, active compounds read low 0.552 | S. cerevisiae deletion strains, locus YPL055C, strain LGE1, active compounds read low 0.589 | S. cerevisiae deletion strains, locus YPL078C, strain atp4, active compounds read low 0.485 | S. cerevisiae deletion strains, locus YPL106C, strain sse1, active compounds read low 0.661 | S. cerevisiae deletion strains, locus YPL240C, strain hsp82, active compounds read low 0.568 | S. cerevisiae deletion strains, locus YPL256C, strain CLN2, active compounds read low 0.18 | S. cerevisiae deletion strains, locus YPR119W, strain clb2, active compounds read low 0.815 | S. cerevisiae deletion strains, locus YPR141C, strain kar3, active compounds read low 0.575 | S. cerevisiae deletion strains, locus YPR163C, strain tif3, active compounds read low 0.547 | S. cerevisiae deletion strains, locus YPR167C, strain met16, active compounds read low 0.739 | S. cerevisiae deletion strains, strain wtn01, active compounds read low 0.684 | S. cerevisiae strains, strain wild type, active compounds read low 0.819

From PubChem BioAssay AID1159580 (chemical genetic matrix, 2015)
